Test [1] is described as follows: Cell Viability - Jurkat (AID 426;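 active = dose-dependent loss of cell ATP signal giving a full or clear fitted curve, ranked by lower potency value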; also: potency is read from the fitted curve at half-maximal effect). The conditions noted are these: qHTS. The gist of the method: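 Jurkat (clone E6-1, human T-cell leukemia) cells, 5000/well in complete medium, were exposed to compound for 40 hr at 37 °C. Viability was read as intracellular ATP by CellTiter-Glo luminescence; AC50 came from Hill fits of concentration-response data.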
Test [2] in a line: Cell Viability - Hek293 (AID 427;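 active = compounds whose dose-response curve shows a full or clear partial loss of cell viability, called from curve shape rather than a numeric limit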;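 also: potency is read from the fitted curve at half-maximal effect; cells exposed to compound for 40 hours at 37 °C before reading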). The conditions noted are these: qHTS. The method in brief: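 HEK293 cells in complete medium were exposed to compound for 40 hr at 37 °C, then cellular ATP was read by CellTiter-Glo luminescence. Data were normalized to DMSO (basal) and 100 uM tamoxifen (100% inhibition), and AC50 came from Hill fits.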
For orientation: In qHTS, concentration-response curves come from the screen itself.

Test [3] can be described thus: Cell Viability - SH-SY5Y (AID 544).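 Also: 0% = DMSO alone and -100% = 100 µM tamoxifen; nearly all actives have a fitted effect of over 55% in size.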 The following applies: SH-SY5Y neuroblastoma cell viability; viability change, negative = cytotoxic: at 92.2 µM (top of the series). The gist of the method:
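Human neuroblastoma SH-SY5Y cells (1500/well) in complete medium were exposed to compounds for 40 hr at 37 °C; intracellular ATP was then quantified by CellTiter-Glo luminescence after 20 min at room temperature. AC50 came from Hill-equation concentration-response fits.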

Test [4] in a line: Cell Viability - Mesenchymal (AID 546).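 Also: cells exposed to compound for 40 hours before reading; 0% = DMSO only and -100% = 100 µM tamoxifen.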 The conditions noted are these: mesenchymal cells viability, qHTS; series mostly up to 91.7 µM. The gist of the method: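 Normal human renal glomerulus-derived kidney mesenchymal cells, 1000 per well in complete medium, were treated with compounds for 40 hr at 37 °C. Viability was read as intracellular ATP by CellTiter-Glo luminescence; AC50 values came from Hill-equation fits of qHTS concentration-response data.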

The nature of test [5]: MultiTox-Fluor Cytotoxicity Assay - LYMP1-002 - Dead Cells (AID 960).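 Also: 0% = DMSO and 100% = tetraoctylammonium bromide; nearly all actives have a fitted effect of over 60% in size.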 The following applies: LYMP1-002 lymphoblastoid cells, dead-cell protease fluorescence; series mostly up to 46.1 µM. The method in brief:
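Human lymphoblastoid cells (LYMP1-002), 2500/well in complete medium, were exposed to compounds for 16 hr at 37 C. Dead-cell protease activity was read as bis-AAF-R110 fluorescence (Ex/Em 485/520), normalized to DMSO and 15 uM tetraoctylammonium bromide; AC50 from Hill fits.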

Test [6] can be described thus: Cell Viability - LYMP2-005 (AID 967).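 Also: plate controls were DMSO only for no effect and 92 µM tetraoctylammonium bromide control for full effect.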 The conditions noted are these: LYMP2-005 lymphoblastoid cell viability; series mostly up to 92.2 µM. The gist of the method:
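LYMP2-005 human lymphoblastoid cells (2500/well) were treated with compounds for 24 h at 37 C. Intracellular ATP was then measured by CellTiter-Glo luminescence after 30 min at room temperature. AC50 values came from Hill-equation fits of qHTS concentration-response data.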

The nature of test [7]: Cell Viability - LYMP2-026 (AID 989). Also: % is scaled to controls: 0 for no effect and ±100 for the full control effect; nearly all actives have a fitted effect of over 50% in size. The conditions noted are these: LYMP2-026 lymphoblastoid cell viability, qHTS; series mostly up to 92.2 µM. The gist of the method: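 Human lymphoblastoid cells (2500/well) in complete medium were preincubated 5 hr at 37 C, then exposed to compounds for 24 hr at 37 C. Cellular ATP was read by CellTiter-Glo luminescence; AC50 from Hill-equation fits of concentration-response data.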

A short description of test [8]: Cell Viability - LYMP1-002 - Assay at 40 hr (AID 994).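 Also: 0% = DMSO only and full inhibition = 92 µM tetraoctylammonium bromide; nearly all actives have a fitted effect of over 60% in size.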 The following applies: LYMP1-002 lymphoblastoid cell viability; series mostly up to 92.2 µM. The method in brief:
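Human lymphoblastoid cells, 2500/well in complete medium, were preincubated 5 hr at 37 C, then exposed to compounds for 40 hr at 37 C. Intracellular ATP was read by CellTiter-Glo luminescence after 30 min at room temperature; AC50 from Hill-equation fits.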

For test [9], the target named is Peroxisome proliferator-activated receptor gamma (Homo sapiens) (UniProt P37231). In words: qHTS assay for small molecule agonists of peroxisome proliferator-activated receptor gamma signaling (AID 588536; active = well fitted curve in the direction sought with a large enough effect in the signal ratio, with a control signal flat, not every such curve was filed as active; the % refers to the signal ratio;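 also: 0% = DMSO basal wells and 100% = rosiglitazone at 2 µM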). The following applies: HEK293 PPARg-UAS-bla, beta-lactamase ratio, 16 h, percent of rosiglitazone response, DMSO as zero; series mostly up to 76.7 µM. The gist of the method: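 GeneBLAzer PPAR-gamma-UAS-bla HEK293 cells in 1% charcoal/dextran-treated FBS medium were treated 16 h at 37 C with compounds. Beta-lactamase activity was read by CCF4 ratio (460/530 nm). Response was normalized to 2 uM rosiglitazone (100%) and DMSO, then Hill-fitted for EC50 and efficacy.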

The nature of test [10]: qHTS assay for small molecule agonists of retinoid X receptor alpha signaling (AID 588544; calls by dose curve). The following applies: HEK293T RXRa-UAS-bla, beta-lactamase reporter, 18 h; 530 nm emission.
In test [11] the target is Retinoic acid receptor RXR-alpha (Homo sapiens) (UniProt P19793). The description is as above. The following applies: HEK293T RXRa-UAS-bla, beta-lactamase reporter, 18 h; series mostly up to 76.7 µM.
Test [12] addresses Thyroid hormone receptor beta (Homo sapiens) (UniProt P10828). In words: qHTS assay for small molecule agonists of thyroid hormone receptor beta signaling (AID 588545; calls by dose curve;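 also: 0% = DMSO only and 100% = 10 nM T3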). The following applies: TR-UAS-bla GripTite HEK 293, beta-lactamase ratio, agonist mode, 18 h; series mostly up to 76.7 µM. The gist of the method: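 TR-UAS-bla GripTite HEK 293 cells (2500/well, medium with 2% charcoal/dextran FBS) were treated in agonist mode for 18 h at 37 C, titrated. Beta-lactamase was read by CCF4 ratio after 2 h; normalized to 10 nM T3 (100%) and DMSO, Hill-fitted for EC50 and efficacy.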

Test [13] in a line: qHTS assay for small molecule antagonists of retinoid X receptor alpha signaling (AID 588546).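 Also: cells stimulated with 9-cis-retinoic acid as agonist; % is scaled to controls: 0 for no effect and ±100 for the full control effect.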 The following applies: HEK293T RXRa-UAS-bla, beta-lactamase ratio, antagonist mode; measured here: W530 green channel, cytotoxicity proxy. The method in brief: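 Beta-lactamase reporter inhibition, read as CCF4 fluorescence ratio (ex 405, em 460/530 nm) after 2 h at RT. HEK293T UAS-bla cells, 2500/well, were stimulated with 9-cis-RA at 500 or 100 nM final alongside test compound for 18 h at 37 C.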

The target in test [14] is Tumor necrosis factor (Homo sapiens) (UniProt P01375). In words: qHTS assay to identify small molecules that stimulate Tumor Necrosis Factor-alpha (TNF-alpha) secretion (AID 651757; active = well fitted curve in the direction sought with a large enough effect in the signal ratio; the % refers to the signal ratio; also: 0% is about no effect). The conditions noted are these: Human cells, HTRF 665/615 ratio; series mostly up to 92.2 µM. The method in brief:
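THP-1 cells were exposed to compounds for 17 hrs at 37 C, after which secreted TNF-alpha was measured by homogeneous HTRF (TR-FRET) using cryptate- and XL665-labeled anti-TNF-alpha antibodies, read after 3 hr at room temperature.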

Test [15] can be described thus: qHTS assay for small molecule antagonists of the retinoid-related orphan receptor gamma (ROR-gamma) signaling pathway - cell viability counter screen (AID 720652; active = well fitted curve in the direction sought with a large enough effect in the repeat runs; an effect the other way counts as inactive or inconclusive;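 also: CHO reporter cells with doxycycline-induced ROR-gamma expression; compound exposure lasted 16 hr before ATP read; % is scaled to controls: 0 for no effect and ±100 for the full control effect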). The following applies: RORgamma reporter cell line viability counter screen; series mostly up to 92.2 µM. The method in brief: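 Counter screen in CHO cells carrying TET-inducible ROR-gamma and an ROR response element-luciferase reporter; cells plated 5 hr, compound pinned, doxycycline added, then 16 hr at 37 C. Viability read as intracellular ATP by CellTiter-Glo luminescence.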

In test [16] the target is Nuclear receptor subfamily 1 group I member 2 (Rattus norvegicus) (UniProt Q9R1A7). The test is described as follows: qHTS assay for small molecule activators of the rat pregnane X receptor (rPXR) signaling pathway (AID 651751; call rule not given here; also: 0% is about no effect). The conditions noted are these: rPXR reporter cells, luciferase (One-Glo), 24 h.
Test [17] has as its target Cytochrome P450 3A4 (Homo sapiens) (UniProt P08684). In words: qHTS Assay for Inhibitors and Substrates of Cytochrome P450 3A4 (AID 884). Also: % is scaled to controls: 0 for no effect and ±100 for the full control effect; nearly all actives have a fitted effect of over 50% in size. The conditions noted are these: recombinant CYP3A4, Luciferin-PPXE luminescence; series mostly up to 57.1 µM. The gist of the method:
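20 nM human CYP3A4 with 25 uM Luciferin-PPXE (at KM) in 200 mM KPO4, preincubated 10 min with compound; NADPH regeneration started a 60 min RT reaction. Luciferin detected by luminescence, normalized to 57 uM ketoconazole as full inhibition.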

Test [18] is described as follows: Cell Viability - LYMP2-019 (AID 973).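 Also: 0% = DMSO alone and full effect = 92 µM tetraoctylammonium bromide; nearly all actives have a fitted effect of over 55% in size.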 The following applies: LYMP2-019 lymphoblastoid cell line viability; series mostly up to 92.2 µM. The method in brief: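 Human lymphoblastoid cells were seeded at 2500 cells/well, preincubated 5 hr at 37 C, then exposed to compounds for 24 hr at 37 C in complete medium. Intracellular ATP was measured by CellTiter-Glo luminescence; AC50 from Hill fits.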

Test [19] can be described thus: Cell Viability - LYMP2-024 (AID 988).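 Also: plate controls were DMSO only for no effect and 92 µM tetraoctylammonium bromide for full effect; nearly all actives have a fitted effect of over 60% in size.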 The conditions noted are these: LYMP2-024 lymphoblastoid cell viability; series mostly up to 92.2 µM. The gist of the method: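 Human lymphoblastoid cells (2500/well) in complete medium were preincubated 5 hr at 37 C, then exposed to compounds for 24 hr at 37 C. Intracellular ATP was read by CellTiter-Glo luminescence; AC50 from Hill-equation fits of concentration-response data.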

Test [20] in a line: Cell Viability - LYMP2-010 (AID 981). Also: % is scaled to controls: 0 for no effect and ±100 for the full control effect; nearly all actives have a fitted effect of over 55% in size. The following applies: LYMP2-010 lymphoblastoid cell viability, qHTS; series mostly up to 92.2 µM. The gist of the method: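 Human lymphoblastoid LYMP2-010 cells (2500/well) were preincubated 5 hr at 37 C, then exposed to compounds for 24 hr at 37 C in complete medium. Intracellular ATP was measured by CellTiter-Glo luminescence after 30 min at room temperature; AC50 from Hill-fitted concentration-response.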

SMILES strings stand for the structures. Where “and” joins values, the source holds several entries; their conditions need not be identical. Equal values may be shown once. Inconclusive results are not listed. Calls of active or inactive are those of the source. Unless noted, calls follow the shape of the dose curve; as a rule, active = well fitted curve in the direction sought with a large enough effect; inconclusive = small, poorly fitted or top-dose-only effect, or another doubt; inactive = no such curve, though single readings can be large; an effect the other way counts as inactive or inconclusive. Some results are limits rather than exact numbers.

Chain of Tumor necrosis factor (Homo sapiens) (P01375 whole entry, looked up): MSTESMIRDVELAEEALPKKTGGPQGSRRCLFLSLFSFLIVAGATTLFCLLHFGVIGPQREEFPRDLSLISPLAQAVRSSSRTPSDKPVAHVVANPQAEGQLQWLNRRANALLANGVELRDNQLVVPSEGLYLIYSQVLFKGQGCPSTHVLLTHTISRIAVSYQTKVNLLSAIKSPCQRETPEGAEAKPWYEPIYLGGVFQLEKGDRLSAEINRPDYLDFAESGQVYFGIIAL
Chain of Thyroid hormone receptor beta (Homo sapiens) (P10828 whole entry, looked up): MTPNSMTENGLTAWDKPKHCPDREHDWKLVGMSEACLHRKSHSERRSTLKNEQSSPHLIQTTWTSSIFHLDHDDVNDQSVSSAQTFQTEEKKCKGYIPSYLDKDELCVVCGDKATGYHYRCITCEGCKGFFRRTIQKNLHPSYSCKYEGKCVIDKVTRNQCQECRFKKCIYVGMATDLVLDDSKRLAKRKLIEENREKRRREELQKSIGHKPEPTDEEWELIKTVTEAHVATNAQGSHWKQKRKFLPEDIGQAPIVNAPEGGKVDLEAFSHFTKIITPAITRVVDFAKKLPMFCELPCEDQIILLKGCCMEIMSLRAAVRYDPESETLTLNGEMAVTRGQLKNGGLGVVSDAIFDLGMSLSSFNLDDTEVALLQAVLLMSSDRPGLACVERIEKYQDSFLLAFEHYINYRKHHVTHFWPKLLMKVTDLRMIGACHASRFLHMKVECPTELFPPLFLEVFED
Chain of Retinoic acid receptor RXR-alpha (Homo sapiens) (P19793 whole entry, looked up): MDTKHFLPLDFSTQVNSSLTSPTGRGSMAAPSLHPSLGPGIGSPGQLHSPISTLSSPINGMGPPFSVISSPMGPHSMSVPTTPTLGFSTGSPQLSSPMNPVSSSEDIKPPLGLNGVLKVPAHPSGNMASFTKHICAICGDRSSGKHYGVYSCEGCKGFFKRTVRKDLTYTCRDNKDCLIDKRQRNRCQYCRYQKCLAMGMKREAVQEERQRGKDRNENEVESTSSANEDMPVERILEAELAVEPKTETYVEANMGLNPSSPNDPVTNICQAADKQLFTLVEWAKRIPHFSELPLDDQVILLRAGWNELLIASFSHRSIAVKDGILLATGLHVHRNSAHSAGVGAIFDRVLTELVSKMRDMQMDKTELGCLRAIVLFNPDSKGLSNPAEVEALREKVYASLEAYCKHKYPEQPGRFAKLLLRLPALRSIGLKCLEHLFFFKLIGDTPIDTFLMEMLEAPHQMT
Chain of Nuclear receptor subfamily 1 group I member 2 (Rattus norvegicus) (Q9R1A7 whole entry, looked up): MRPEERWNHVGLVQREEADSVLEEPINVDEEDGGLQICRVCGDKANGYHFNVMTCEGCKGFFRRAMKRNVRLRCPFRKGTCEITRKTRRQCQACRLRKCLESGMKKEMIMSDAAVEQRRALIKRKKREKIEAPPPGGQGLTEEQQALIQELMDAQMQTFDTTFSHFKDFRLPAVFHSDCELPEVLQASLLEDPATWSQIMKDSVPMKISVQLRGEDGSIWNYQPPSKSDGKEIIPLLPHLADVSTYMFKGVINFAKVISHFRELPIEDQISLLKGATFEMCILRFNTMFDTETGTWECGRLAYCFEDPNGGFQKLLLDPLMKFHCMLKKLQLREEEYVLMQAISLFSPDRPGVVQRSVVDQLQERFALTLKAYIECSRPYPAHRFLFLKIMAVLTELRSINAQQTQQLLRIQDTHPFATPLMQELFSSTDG
Chain of Peroxisome proliferator-activated receptor gamma (Homo sapiens) (P37231 whole entry, looked up): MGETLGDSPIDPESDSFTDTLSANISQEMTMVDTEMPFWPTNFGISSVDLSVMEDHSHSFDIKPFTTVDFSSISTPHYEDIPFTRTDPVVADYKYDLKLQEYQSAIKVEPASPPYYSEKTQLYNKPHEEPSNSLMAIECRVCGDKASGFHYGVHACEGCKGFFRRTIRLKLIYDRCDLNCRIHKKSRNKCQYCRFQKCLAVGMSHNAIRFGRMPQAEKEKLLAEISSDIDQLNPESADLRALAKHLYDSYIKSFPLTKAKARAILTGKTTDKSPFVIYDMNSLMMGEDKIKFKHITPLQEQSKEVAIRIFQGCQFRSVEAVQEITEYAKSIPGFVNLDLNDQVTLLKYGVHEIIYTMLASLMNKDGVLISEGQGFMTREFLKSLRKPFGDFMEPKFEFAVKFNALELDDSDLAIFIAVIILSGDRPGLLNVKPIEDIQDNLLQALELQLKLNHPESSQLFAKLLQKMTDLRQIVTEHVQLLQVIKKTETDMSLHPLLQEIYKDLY
Chain of Cytochrome P450 3A4 (Homo sapiens) (P08684 whole entry, looked up): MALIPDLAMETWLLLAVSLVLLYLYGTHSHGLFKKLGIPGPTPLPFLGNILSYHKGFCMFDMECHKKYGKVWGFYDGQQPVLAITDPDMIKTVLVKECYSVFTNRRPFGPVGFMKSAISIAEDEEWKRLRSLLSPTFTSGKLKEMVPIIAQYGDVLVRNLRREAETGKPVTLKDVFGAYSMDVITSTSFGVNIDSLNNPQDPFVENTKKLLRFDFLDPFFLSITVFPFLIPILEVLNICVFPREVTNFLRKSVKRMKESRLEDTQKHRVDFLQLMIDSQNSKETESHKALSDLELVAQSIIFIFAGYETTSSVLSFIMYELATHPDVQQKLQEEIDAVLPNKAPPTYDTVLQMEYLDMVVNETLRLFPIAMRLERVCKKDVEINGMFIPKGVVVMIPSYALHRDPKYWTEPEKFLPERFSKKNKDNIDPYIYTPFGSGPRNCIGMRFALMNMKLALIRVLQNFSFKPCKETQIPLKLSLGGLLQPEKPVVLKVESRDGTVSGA

As to `C=C(Cl)CSC(=S)N(CC)CC`, the Potency in test [1] and in [2] was > 92 µM (inactive) each time. Moreover, the Potency result in test [3], in test [4], in [5], in test [6], in test [7] and in test [8] was “inactive” throughout. In addition, the Potency result in test [12] and in test [15] was “inactive” each time. The result in test [9], in [11] and in test [14] was inactive. For the same compound, the max response in test [10] was -16.2%; in [13], -2.71%; in [16], 1.65% (inactive).
As to `Nc1cccc(Cl)c1`, the Potency in [1] and in test [2] was > 92 µM (inactive) throughout. Moreover, the Potency entry in test [3], in test [4], in test [17], in test [5], in test [18] and in test [19] was “inactive” each time. Besides, the Potency entry in [7], in test [8], in test [12] and in test [15] was “inactive” in each case. Further, the result in [9], in test [11] and in test [14] was inactive. Also, the max response in [10] is 4.67%; in test [13] it was 0.683%; in test [16], 1.89% (inactive).
Turning to `CCCCC#N`, the Potency in test [1] and in test [2] was > 92 µM (inactive) in each case. Moreover, the Potency result in test [3], in [4], in test [17], in test [5], in test [6] and in [18] was “inactive” each time. Moreover, the Potency entry in [20], in test [19], in test [7], in [8] and in [15] was “inactive” throughout. Also, the figures for the max response in [10], in test [13] and in test [16] were 2.48%, -4.26% and -0.572% (inactive), respectively. The result in test [11] and in [14] was inactive.
As for `Nc1ncc([N+](=O)[O-])s1`, the Potency in [1] and in [2] was > 92 µM (inactive) each time. Further, the Potency entry in test [3], in [4], in [17], in test [5], in [6] and in test [18] was “inactive” throughout. The Potency result in [20], in test [19], in [7], in [8], in [12] and in [15] was “inactive” in each case. Moreover, the result in test [9], in test [11] and in test [14] was inactive. For the same compound, the max response was 0.224% in [10], -7.58% in [13] and -6.92% (inactive) in test [16].
In the case of `CCOC(=O)CC(SP(=O)(OC)OC)C(=O)OCC` (stereo unspecified), the Potency in [1] and in [2] was > 92 µM (inactive) each time. The Potency entry in test [4], in test [5], in [6], in test [18], in test [20] and in test [19] was “inactive” throughout. Besides, the Potency result in test [7], in test [8], in test [12] and in [15] was “inactive” throughout. Besides, the outcome in test [9], in test [11] and in [14] was inactive. Besides, the max response in test [10] is 9.41% and -5.43%; in [13], 7.78% and 5.62%; in test [16] it was -7.84% (inactive) and -3.31% (inactive).
On to `c1ccc(P(c2ccccc2)c2ccccc2)cc1`, for which the Potency in test [1] and in [2] was > 92 µM (inactive) throughout. The Potency entry in test [3], in test [4], in [17], in [19], in test [7] and in [8] was “inactive” each time. Moreover, the Potency result in test [12] and in [15] was “inactive” each time. Also, the result in test [9], in test [11] and in test [14] was inactive. Also, the max response in test [10] was 22.6%; in [13], -7.38%; in test [16], 2.64% (inactive).
For `CC(C)[C@]12CC(=O)[C@H](C)[C@H]1C2`, the Potency in test [1] and in test [2] was > 92 µM (inactive) each time. The Potency result in [3], in test [4], in test [17], in [5], in [6] and in test [18] was “inactive” each time. The Potency result in [20], in test [19], in [7], in test [8], in test [12] and in test [15] was “inactive” throughout. Besides, the outcome in test [9], in test [11] and in test [14] was inactive. For the same compound, the max response in test [10] was -6.67% and -9.54%; in test [13], -7.72% and -9.15%; in test [16], 2.33% (inactive) and 6.9% (inactive).

The values are drawn from PubChem BioAssay (NCATS).
